# Hits are enriched below; roughly 6.5% of the tested compounds scored in any of these assays.
# Fluor 339 460 – intrinsic fluorescence of library compounds, ex339/em460 – biochemical, MLSMR library, data from DPM-DC assay, artefact control, profiling panel; compound autofluorescence, ex339/em460 nm, NADH buffer; hits give high values; 1 = no-compound wells, NADH background; fluorescence fold increase at 10 µM; 65,000 tested, 5.5% active; AID 709;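 active means at 10 µM, mean starting fluorescence two-fold or more over control wells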;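 further: signal is the first read of a kinetic run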
# DPM-DC inhibit – blocks S. pneumoniae diphosphomevalonate decarboxylase. purified DPM-DC, PK/LDH coupled NADH fluorescence. 65,000 tested, 0.49% active. calls only at 10 µM;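 active means the 320 compounds with the highest percent inhibition in the single-dose primary screen, excluding strongly autofluorescent ones, cut at about 32% in these data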;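 further: kinetic rate of NADH fluorescence loss reporting ADP formed by the decarboxylase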
# Abs 340nm – compounds absorbing at 340 nm. AID 708. fold change at 10 µM. compound absorbance at 340 nm, fold over control. 65,000 tested, under 10 active;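 active means at 10 µM dose, initial 340 nm absorbance at least 2 fold that of control wells; inactive means change under 2 fold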;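 further: initial absorbance extrapolated from kinetic A340 decline of NADH oxidation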
# NADH coupling – inhibition of NAD/NADH coupling enzymes, library profiling. coupled PK/LDH NADH assays, four targets. IC50, µM (doses to about 10 µM), inactives show top-dose inhibition. 65,000 tested, 0.02% active. AID 774;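 active means single-dose screening hits from any of four coupled enzyme assays that gave an IC50 when retested across doses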;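 further: the DPM-DC format reads NADH fluorescence rather than 340 nm absorbance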
# Spn MK inh – S. pneumoniae mevalonate kinase inhibition; purified MK, PK/LDH-coupled NADH absorbance 340 nm; inhibition, % at 10 µM; 65,000 tested, 0.48% active; AID 555;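 active means ranked among the strongest by inhibition in the single 10 µM screen, a fixed top-ranked set picked for dose follow-up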
# Spn PMK inh – blocks S. pneumoniae phosphomevalonate kinase | 65,000 tested, 0.49% active | purified PMK, PK/LDH-coupled NADH absorbance 340 nm | inhibition, % at 10 µM | AID 539;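 active means top-ranked compounds by inhibition in the single 10 µM screen, taking a fixed number of the strongest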;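 further: 0% = full reaction with DMSO carrier and 100% = background rate without enzyme reaction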
# * hit, by the source's call; i = inactive; · = no result shown; + = active, no number.
SMILES,Fluor 339 460,DPM-DC inhibit,Abs 340nm,NADH coupling,Spn MK inh,Spn PMK inh
CCCCCCOC(=O)C(C#N)c1nc2ccccc2nc1N1CCCCC1 (stereo not drawn),1.1,i,1,4%,3,13
CC(C)Cc1nc(C(N)=O)c2[nH]c(=O)n(-c3ccc(F)cc3)c2n1,2.2*,·,1.1,4%,0,8
Cc1sc(NC(=O)c2oc3ccccc3c2C)c(C#N)c1C,3.8*,·,1.2,3%,1,4
CC(C)(CO)NC(=O)C(c1ccccc1)c1ccccc1,1.1,+,1,36%,11,0
COCCCNC(=O)CCC(=O)Nc1ccc2nc(N3CCOCC3)cc(C)c2c1,4.7*,·,1.1,9%,9,8
COc1ccccc1-c1noc(-c2cccnc2)n1,1.1,i,0.98,4%,10,9
CN(C)c1ccc(-c2nnn(CC(=O)Nc3ccccc3N3CCOCC3)n2)cc1,1.3,i,1,4%,3,7
COc1ccc(-c2cc(N3CCCC3)n3ncnc3n2)cc1,1.2,i,1,4%,8,11
CCOC(=O)c1[nH]c2ccc(OC)cc2c1NC(C)=O,3.5*,·,1.1,8%,11,5
COc1ccc2cc(CN(C(=O)Nc3ccccc3)C3CCCC3)c(=O)[nH]c2c1,1.1,i,1.1,7%,5,16
CN(C)CCNC(=O)c1coc(=O)c(Br)c1,3.7*,·,1.1,10%,9,10
CCOC(=O)Cn1c(=O)oc2cc(S(=O)(=O)N3CCc4ccccc43)ccc21,1.1,i,1.1,3%,0,7
N#Cc1cc2cc3c(cc2nc1N1CCCCC1)OCCO3,3*,i,1.1,11%,5,12
CO[C@@]1(NC(=O)CSCC#N)C(=O)N2C(C(=O)O)=C(CSc3nnnn3C)CS[C@@H]21,1,i,0.96,1%,2,6
CCOC(=O)c1sc2cccc(F)c2c1N,2.7*,·,0.99,5%,0,11
Cc1cccc(-c2nc(CS(=O)CC(=O)NCCCSC3CCCCC3)c(C)o2)c1 (stereo not drawn),1.2,i,1,5%,15,0
CC(C)OCCCNC(=O)C1CCC(=O)N1C(C)C (stereo not drawn),1.1,i,1,8%,3,22
Cn1nnc(NC(=O)C(c2ccccc2)c2ccccc2)n1,1.1,i,1,4%,4,7
CCOc1ccc2nc3ccc4[nH]onc4c3c2c1,2.3*,·,1,1%,2,0
CN(C)C=Nc1ncc2c([nH]c3ccccc32)c1C#N,2.1*,i,1.2,9%,2,11
C=CCn1c(N)c(C(=O)OCCC)c2nc3ccccc3nc21,3.6*,·,1.1,10%,2,18
COc1cccc(OC)c1OCCCc1c(C)n[nH]c1C,1,i,0.99,5%,0,14
CC(C)Cc1ccc(C#N)c(SCC(N)=O)n1,1.1,i,1,1%,0,2
Cc1oc2c(CN3CCCC3)c(O)ccc2c(=O)c1-c1ccccc1,3*,·,1.1,6%,9,17
COc1ccc(NC(=O)c2ccccc2NC(=O)C2CCCO2)cc1 (stereo not drawn),1.1,i,1,1%,2,2
SMILES,Fluor 339 460,DPM-DC inhibit,Abs 340nm,NADH coupling,Spn MK inh,Spn PMK inh
CCCC(c1nnnn1Cc1ccco1)N1CCN(c2cc(Cl)ccc2C)CC1 (stereo not drawn),1.2,i,1,8%,3,15
Nc1ccc2c3c(cccc13)CC2,2.3*,·,1,4%,6,2
CC(OC(=O)c1cc2sccc2n1C)C(=O)NCc1ccco1 (stereo not drawn),1.1,i,1,3%,0,8
COc1ccc2nc3oc(C(=O)N4CCCCC4)cc3cc2c1,3.4*,·,1,16%,0,9
COc1cccc(CN2CCN(C(=O)CC(C)C)CC2)c1,1,i,1.1,7%,61*,7
CN(C)C=Nc1ccc2nn(-c3ccccc3)nc2c1,2.2*,·,1.2,5%,10,0
O=C(COc1cccc(NC(=O)c2ccco2)c1)c1ccccc1,1.1,i,1,7%,7,14
CCOC(=O)c1oc2nc(C(C)C)c3c(c2c1N)CCC3,3.8*,·,1.1,10%,7,13
N#Cc1nc(-c2ccc(OCc3ccc(Cl)cc3)cc2)oc1NCCCn1ccnc1,1.6,i,1.1,2%,1,4
CCCn1c(SCC(=O)NC(=O)NCc2ccco2)n[nH]c1=O,1,i,1,3%,0,13
CC(Nc1nc(N2CCN(S(C)(=O)=O)CC2)nc2ccccc12)c1ccccc1 (stereo not drawn),2.1*,·,1.1,8%,13,2
Cc1ccc2[nH]c3c(NCCN4CCOCC4)ncnc3c2c1,1.6,i,1,6%,8,6
CCOC(=O)c1sc(C)c(C(N)=O)c1NC1=NCCCCC1,2*,i,1.1,11%,7,8
O=c1[nH]c2cc3c(cc2cc1CN(CC1CCCO1)S(=O)(=O)c1ccccc1)OCCO3 (stereo not drawn),3.8*,·,1.1,4%,7,0
O=C(Nc1ccc(-c2nc3ccccc3o2)c(O)c1)c1cc(-n2cnnc2)ccc1Cl,3.9*,·,1.1,9%,12,6
CCOC(=O)N1CCN(CC(=O)Nc2c(C(=O)OC)[nH]c3ccccc23)CC1,1.6,i,1,9%,13,5
CC(=O)NC1CC2CCC(C1)N2Cc1ccc(C)cc1 (stereo not drawn),1.1,i,0.97,5%,1,15
Cc1cc(C)c2cc(C#N)c(N3CCCC3)nc2c1,2.2*,i,1,8%,10,5
CCOC(=O)c1cnc(-n2nc(C)cc2C)nc1NC1CCCCC1,2*,i,1,6%,8,10
CCc1ccc(OCc2nnc(SCC(=O)NCc3ccco3)o2)cc1,0.99,i,1,9%,0,26*
Cc1nc2oc(C(=O)c3ccccc3)c(N)c2c2c1COC(C)(C)C2,1.2,i,1.2,5%,6,0
CCC(=O)N1CCN(c2cc3c(cc2F)c(=O)c(C(=O)O)cn3CC)CC1,4.8*,·,1.1,3%,0,5
Nc1ccc(-c2nc3ccc(-c4nc5ccccc5o4)cc3[nH]2)cc1,3.7*,·,1.1,3%,0,5
Cc1cc(N2CCN(C(=O)c3ccco3)CC2)n2ncc(-c3ccccc3)c2n1,1.4,i,1.1,4%,0,10
Cn1c(Cc2ccccc2)nnc1SCC(=O)Nc1ccccc1N1CCOCC1,1.1,i,1,2%,5,1

# Screening data deposited in PubChem BioAssay by SRMLSC.
